# RORgamma inh: qHTS for inhibitors of ROR gamma transcriptional activity | Drosophila S2 Gal4-RORgamma UAS-luciferase reporter, 20 h | 310,000 compounds, 5.4% hits | Nuclear receptor ROR-gamma (Mus musculus), P51450 | Potency, µM (series often up to 53.6 µM), without a hit: top-dose activity change, negative = inhibition, hits mostly inhibitors; also: nearly all actives have a fitted effect of over 60% in size
# Target sequence (P51450 whole entry, looked up, the tested form may be a part): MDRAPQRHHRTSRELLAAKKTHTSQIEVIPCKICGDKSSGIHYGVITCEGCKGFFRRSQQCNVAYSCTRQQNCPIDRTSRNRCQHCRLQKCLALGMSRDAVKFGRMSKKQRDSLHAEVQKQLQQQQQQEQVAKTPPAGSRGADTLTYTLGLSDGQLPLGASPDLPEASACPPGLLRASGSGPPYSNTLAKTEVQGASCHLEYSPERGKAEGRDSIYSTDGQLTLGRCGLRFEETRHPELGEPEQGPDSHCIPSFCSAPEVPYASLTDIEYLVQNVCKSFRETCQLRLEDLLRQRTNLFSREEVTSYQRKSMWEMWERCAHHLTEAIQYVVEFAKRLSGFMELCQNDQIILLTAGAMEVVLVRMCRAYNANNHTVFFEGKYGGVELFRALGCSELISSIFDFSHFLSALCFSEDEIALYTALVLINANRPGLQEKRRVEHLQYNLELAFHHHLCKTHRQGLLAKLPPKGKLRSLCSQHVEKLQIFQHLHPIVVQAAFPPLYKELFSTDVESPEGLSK
#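 Stable Schneider cell line, Gal4 DNA-binding domain fused to ROR gamma, UAS-luciferase. Cmpd 1 hr RT → CuSO4 700 uM final → 20 hr RT → luciferase reagent 10 min → luminescence.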
# VP16 counter: VP16 counterscreen qHTS for inhibitors of ROR gamma transcriptional activity; Drosophila S2 Gal4-VP16 UAS-luciferase, luminescence, 20 h; Potency, µM (series often up to 53.6 µM), without a hit: at the highest dose activity, negative = inhibition, usual class: inhibitors; 310,000 compounds, 3.5% hits; AID 2546, 2010;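 also: Gal4-VP16 expression switched on by copper sulfate through the metallothionein promoter; nearly all actives have a fitted effect of over 50% in size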
# PLK1 PBD inh: qHTS for Inhibitors of PLK1-PDB (polo-like kinase 1 - polo-box domain): Primary Screen | Serine/threonine-protein kinase PLK1 (Homo sapiens), P53350 | Plk1 PBD binding of FITC phosphopeptide, fluorescence polarization | Potency, µM, inactives show max response, negative = inhibition, actives largely listed as inhibitors | 360,000 compounds, 2.8% hits | AID 720504, 2013; also: series mostly up to about 57 µM; nearly all actives have a fitted effect of over 65% in size
# ALDH1A1 block: qHTS Assay for Inhibitors of Aldehyde Dehydrogenase 1 (ALDH1A1); AID 1030, 2008; Potency, µM (highest dose often 75.3 µM), for the others: top-dose activity, negative = inhibition, usual class: inhibitors; Aldehyde dehydrogenase 1A1 (Homo sapiens), P00352; Purified ALDH1A1, NADH fluorescence, propionaldehyde substrate; 220,000 compounds, 7.3% hits; active = well fitted inhibition curve with a large enough effect, not every such curve was filed as active; inconclusive = small, poorly fitted or top-dose-only effect, or another doubt; inactive = no such curve, though single readings can be large or run the other way;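 also: plate controls were no enzyme wells and a reference inhibitor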
# Sfp PPTase inh: qHTS Assay for Inhibitors of Bacillus subtilis Sfp phosphopantetheinyl transferase (PPTase) | 4'-phosphopantetheinyl transferase ffp (Bacillus subtilis), Q9F4F7 | Biochemical Sfp PPTase activity, qHTS | Potency, µM, without a hit: largest response in the series, negative = inhibition, actives largely listed as inhibitors | 310,000 compounds, 3.5% hits | AID 1490, 2009;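 also: the enzyme is Sfp with the accession as filed and its product quenches rhodamine fluorescence; 0% = enzyme reaction without inhibitor and -100% = no enzyme wells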
#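 Fluorescence-quenching assay: 15 nM Sfp-PPTase preincubated 15 min at room temperature with compound, then 5 uM rhodamine-CoA and 12.5 uM BHQ-2-labelled YbbR peptide added. Fluorescence (ex 525/em 598 nm) read at start and after 30 min; difference gives rate.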
# Starred values were filed as active, the others as inactive; ? = inconclusive; / = not tested or not shown; [ ] = dose if it differs, or a comment. The list is not random: actives were taken first. Their share in the collection is about 12%. Unless noted, calls follow the shape of the dose curve; as a rule, active = well fitted curve in the direction sought with a large enough effect; inconclusive = small, poorly fitted or top-dose-only effect, or another doubt; inactive = no such curve, though single readings can be large; an effect the other way counts as inactive or inconclusive. Unless noted, % is scaled to controls: 0 for no effect and ±100 for the full control effect; potency is read from the fitted curve at half-maximal effect.
SMILES,RORgamma inh,VP16 counter,PLK1 PBD inh,ALDH1A1 block,Sfp PPTase inh
COc1ccc([C@@H]2CC(=O)[C@@H]3CN(S(=O)(=O)c4ccc(C)cc4)[C@H](c4ccccc4)C[C@@H]3N2S(=O)(=O)c2ccccc2)cc1,/,/,-16%,/,/
O=C(CSc1nc2ccccc2[nH]1)N1CCN(c2ccc(F)cc2)CC1,?,15%,-3%,25µM*,-3%
Cc1cc(C)nc(Nc2n[nH]c(COc3ccc(Cl)cc3)n2)n1,-22%,-11%,-2%,9%,16%
NC(=O)c1cc[n+](CC2=C(C(=O)O)N3C(=O)[C@@H](NC(=O)[C@H](c4ccccc4)S(=O)(=O)[O-])[C@@H]3SC2)cc1,1%[2.98 µM],-6%[17 µM],/,-3%[20.9 µM],?
Nc1nnc(CCS(=O)(=O)c2cc(Cl)ccc2Cl)s1,-4%,3%,?,25µM*,-3%
CCCN1CCN(C(=S)Nc2ccc([N+](=O)[O-])cc2)CC1,22%,-1%,?,32µM*,?
COc1ccc(CN(C2CCCC2)S(=O)(=O)c2ccc(-n3cnnn3)cc2)cc1OC,?,-17%,-5%,1.8µM*,4%
O=C(O)CN1C(=O)/C(=C\c2ccccc2OCc2ccc(F)cc2)SC1=S,-2%,3%,27µM*,/,4%
O=C(Nc1nc2cc3c(cc2s1)OCCO3)c1ccc(N2C(=O)CCC2=O)cc1,11%,7%,-4%,/,14µM*
CN(Cc1ccccc1)C(=O)[C@@H]1CCCN1C(=O)OC(C)(C)C,/,/,-14%,/,/
O=C(Nc1ccncc1)c1ccc(Br)cc1,27%,3%,-4%,/,17%
CC(=O)Oc1ccc(N2C(=O)C3C(C2=O)C(C(=O)c2ccc(Cl)cc2)N2CCCC32)cc1 (configuration not stated),-8%,14µM*,24µM*,/,-1%
Cn1ncc2cc3c(Nc4ccc(Cl)cc4)cccc3nc21,/,/,-11%,/,/
COC(=O)c1ccc(Cn2c(C)c(C(=O)Nc3cccc(Oc4ccccc4)c3)sc2=O)o1,/,/,4%,/,/
COc1ccc(-c2csc(CCN3N=C(C)CC3=O)n2)cc1,43%,-7%,-22%,2µM*,3%
Cc1ccc(/C=C2\SC(=S)N(CCCC(=O)NC3CCCC3)C2=O)cc1,1.6µM*,?,-1%,/,8%
CN(c1cccc(NS(=O)(=O)c2cccs2)c1)S(C)(=O)=O,2%,?,-4%,20µM*,16%
CC(=O)C1=C(O)CC(C)(C)CC1=NCCc1nc2ccccc2[nH]1,10%,8%,1%,4%,16%
CC1C2=C(CC(C)(C)CC2=O)NC2=C1C(=O)CC(C)(C)C2,-18%,5%,-4%,?,9%
Cn1cccc1CC(=O)N/N=C/C=C/c1ccco1,3%,-4%,-1%,3%,14µM*
CC1C(=O)CCC1(C(=O)O)c1ccccc1 (configuration not stated),-8%,-6%,24µM*,8%,20%
Cc1ccc(O)c(N=CC2=C(O)c3ccccc3C2=O)c1,4µM*,7.1µM*,?,?,-27%
COc1cc(S(=O)(=O)N2CCN(c3ccccc3F)CC2)c(OC)cc1Cl,-6%,4%,-1%,25µM*,22%
Cc1ccc(S(=O)(=O)Oc2ccc(/C=C3/N=C(c4ccccc4)OC3=O)cc2)cc1,15%,?,-16%,8.9µM*,?
CCN(CC)Cc1nc2c(c(=O)[nH]1)C1(CCCC1)Cc1ccccc1-2,2.8µM*,11µM*,-2%,?,-9%
SMILES,RORgamma inh,VP16 counter,PLK1 PBD inh,ALDH1A1 block,Sfp PPTase inh
CCOCCCNC(=S)N(CCN(CC)CC)Cc1cc2cc3c(cc2[nH]c1=O)OCCO3,-4%,-3%,-12%,/,8%
O=C(O)c1nc(-c2ccccc2)[nH]c1C(=O)O,/,/,/,-8%[13.5 µM],/
CC(=O)c1c(C)[nH]c(C(=O)Nc2ccc(S(=O)(=O)N(C)C)cc2)c1C,0.22µM*,1%,-1%,/,1%
Cc1ccc(CSc2nnc(SCC(=O)N/N=C/c3ccc(C(=O)O)cc3)s2)cc1,5.6µM*,?,?,/,3%
O=C(O)CN1C(=O)/C(=C\c2cc([N+](=O)[O-])ccc2OCc2ccccc2Cl)SC1=S,4%,4%,27µM*,/,79µM*
Cc1ccc(S(=O)(=O)N2CCCCC2)cc1C(=O)NCCC1=CCCCC1,/,/,-3%,/,/
O=C(O)C1C2C=CC(O2)C1C(=O)Nc1ccc(S(=O)(=O)N2CCc3ccccc32)cc1 (configuration not stated),12%,-10%,-12%,10µM*,-19%
Cc1ccn2c(NC3CCCC3)c(-c3cccs3)nc2c1,10µM*,-29%,4.2µM*,?,-19%
O=c1[nH]nc(-c2ccc[nH]2)[nH]1,/,/,-10%,/,/
CC(=O)N1CCN(C(=S)NCCc2ccccc2)CC1,22%,0%,-22%,-7%,5%
COc1ccc(S(=O)(=O)Nc2ccc(S(=O)(=O)N3CCOCC3)cc2)cc1,14%,8%,-11%,4.5µM*,16%
C#CCCCO/N=C1/C[C@@H](O)[C@@H](O)[C@@H]2[C@@H]3C(=O)N(CCC(=O)OCC)C(=O)[C@H]3CC[C@H]12,25%[10 µM],17%[10 µM],/,6%[13.5 µM],0%
COCCNc1nc(-c2ccccc2F)c2sc(-c3ccccc3)cc2n1,/,/,-6%,/,/
NC(=S)N/N=C/c1coc2ccc(Br)cc2c1=O,-4%,-5%,-6%,/,3%
Cc1ccc(NS(=O)(=O)c2ccc(NC(=O)c3ccc(-c4ccccc4)cc3)cc2)c(C)c1,/,/,24µM*,/,/
Cc1ccc(C(=O)N2CCN(C3c4cccc5cccc(c45)C3NS(=O)(=O)c3ccccc3)CC2)cc1 (configuration not stated),16%,-4%,-1%,22µM*,3%
Fc1ccccc1CN1CCCCCCC1,-40%,-9%,-2%,14µM*,56µM*
O=C(N/N=C/c1ccsc1)c1c[nH]c2ccccc12,24%,-11%,3%,/,-5%
N#Cc1c(-n2cccc2/C=N/O)sc2c1CCCC2,-8%,0%,-7%,1%,15%
O=C(NCCCN1CCOCC1)C(c1ccccc1)c1ccccc1,9%,3%,-13%,/,6%
C[N+](C)(C)[C@H](Cc1c[nH]c(=S)[nH]1)C(=O)O,/,/,/,5%[13.5 µM],/
CCCC(C)C(=O)Nc1cc(S(=O)(=O)N2CCCCC2)ccc1N1CCOCC1 (configuration not stated),/,/,-17%,/,/
O=C(N/N=C/c1ccccc1F)c1cc2c(ccc3ccccc32)o1,?,?,-6%,/,5%
COc1ccc(N2CCSC2C(=O)NN)cc1 (configuration not stated),-24%,2%,-4%,3.2µM*,2%
Cc1ccc(/C=C2\Sc3ccccc3C2=O)s1,11µM*,?,-4%,4%,0%
CCSc1nnc(NC(=O)c2ccccc2C)s1,-42%,21%[10 µM],-13%,2%,6%
CCOC(=O)CSc1n[nH]c(NC(C)=O)n1,2%,3%,-2%,9%,3%
O=C(NC(=S)Nc1ccccc1[N+](=O)[O-])c1cncc(Br)c1,7.1µM*,5.6µM*,?,/,7%

# High-throughput results deposited in PubChem by National Center for Advancing Translational Sciences (NCATS).
